Assay results from the supplement of paper PMC7411640.
Where a name gives a salt, the structure may show the parent alone.

System: MDA-MB-468
Test: phospho-S6 immunofluorescence (DAPI-normalised), per-plate z-score; higher = higher phospho-S6 signal (less pathway suppression)
Conditions: 24 h
Experimental: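 GPCR-targeted compound library (MedChemExpress HY-L006) tested on MDA-MB-468 PTEN-null TNBC cells in 384-well plates at 0.1, 1 or 10 uM, combined with vehicle, GDC0941 450 nM or lapatinib 1 uM, for 24 h. Phospho-S6 (S240/244) immunofluorescence normalised to DAPI and expressed as a per-plate z-score; values are the mean of biological triplicates.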

| SMILES | phospho-S6 immunofluorescence (z-score) (co-treatment: GDC0941 450 nM) | phospho-S6 immunofluorescence (z-score) (co-treatment: lapatinib 1 uM) | phospho-S6 immunofluorescence (z-score) (co-treatment: vehicle) |
| --- | --- | --- | --- |
| COC(=O)[C@H]1[C@H]2C[C@H]3c4[nH]c5ccccc5c4CCN3C[C@H]2CC[C@@H]1O [Rauwolscine (hydrochloride)] (compound 10 µM) | 0.42 | 0.38 | -0.22 |
| c1ccc(CC2=NCCN2)cc1 [Tolazoline (hydrochloride)] (compound 10 µM) | 1.08 | 0.41 | 0.92 |
| COc1ccc(CNC(=O)c2sc3nc(C)cc(C)c3c2N)cc1 (compound 10 µM) | -1.98 | 1.66 | 0.34 |
| COc1ccc(CC(C)NCC(O)c2ccc(O)c(NC=O)c2)cc1 (centres undefined) [Formoterol (Fumarate)] (compound 10 µM) | 1.08 | 0.77 | 0.16 |
| CN1CCN(CCCN2c3ccccc3Sc3ccc(C(F)(F)F)cc32)CC1 [Trifluoperazine (dihydrochloride)] (compound 10 µM) | -4.47 | -5.54 | -4.02 |
| COCCCN1CCC(NC(=O)c2cc(Cl)c(N)c3c2OCC3)CC1 [Prucalopride] (compound 10 µM) | 0.54 | 0 | 0.17 |
| O=C(O[C@@H]1C[C@@H]2C[C@H]3C[C@H](C1)N2CC3=O)c1c[nH]c2ccccc12 [Dolasetron (Mesylate hydrate)] (compound 10 µM) | 0.52 | -0.24 | 0.62 |
| N#Cc1ccc2[nH]cc(CCCCN3CCN(c4ccc5oc(C(N)=O)cc5c4)CC3)c2c1 [Vilazodone] (compound 10 µM) | 0.37 | 0.11 | 1.24 |
| Nc1nc(-c2nn(Cc3ccccc3F)c3ncccc23)ncc1C1CC1 (compound 10 µM) | 1.07 | 2.78 | -0.52 |
| OCCN1CCN(CCCN2c3ccccc3Sc3ccc(Cl)cc32)CC1 [Perphenazine] (compound 10 µM) | -1.28 | -5.07 | 0.82 |
| OC[C@@H](O)CN1CCN(c2ccccc2)CC1 [Levodropropizine] (compound 10 µM) | -0.63 | 0.66 | -0.68 |
| CN(C)C(=O)N[C@H]1CC[C@H](CCN2CCN(c3cccc(Cl)c3Cl)CC2)CC1 [Cariprazine (hydrochloride)] (compound 10 µM) | 0.26 | -1.23 | 1.3 |
| CCOc1nc2cccc(C(=O)O)c2n1Cc1ccc(-c2ccccc2-c2nnn[nH]2)cc1 [Candesartan] (compound 10 µM) | 1 | 0.32 | 0.19 |
| CCC(=O)O[C@]1(C(=O)CCl)[C@@H](C)C[C@H]2[C@@H]3CCC4=CC(=O)C=C[C@]4(C)[C@@]3(F)[C@@H](O)C[C@@]21C [Clobetasol propionate] (compound 10 µM) | -0.19 | -0.09 | 0.7 |
| C[C@@H]1CCCN1CCc1cc2cc(-c3ccc(C#N)cc3)ccc2o1 (compound 10 µM) | -3.3 | -4.56 | -0.97 |
| CN(C)N(C)C(=O)[C@@]1(Cc2ccccc2)CCCN(C(=O)[C@@H](Cc2c[nH]c3ccccc23)NC(=O)C(C)(C)N)C1 [Anamorelin] (compound 10 µM) | -0.16 | -2.31 | 0.4 |
| CCC/N=C1\S/C(=C\c2ccc(OC[C@H](O)CO)c(Cl)c2)C(=O)N1c1ccccc1C [Ponesimod] (compound 10 µM) | -0.8 | 0.52 | 1.07 |
| O=C1c2cccc3c2[C@H](CCC3)CN1[C@@H]1CN2CCC1CC2 [Palonosetron (Hydrochloride)] (compound 10 µM) | -0.7 | 0.4 | -0.33 |
| O=C1O[C@]2(CC[C@H](C(=O)Nc3ccn(-c4ccccc4F)n3)CC2)c2cnccc21 (compound 10 µM) | 0.73 | -0.47 | 0.3 |
| CN1CCc2cc(Cl)c(O)cc2[C@@H](c2ccccc2)C1 (compound 10 µM) | -0.98 | -1.63 | 0.1 |
| C[C@@H](O[C@H]1OCCN(Cc2nn(P(=O)(O)O)c(=O)[nH]2)[C@H]1c1ccc(F)cc1)c1cc(C(F)(F)F)cc(C(F)(F)F)c1 [Fosaprepitant (dimeglumine)] (compound 10 µM) | -2.28 | -0.65 | 0.39 |
| CN(C)CCC=C1c2ccccc2C=Cc2ccccc21 [Cyclobenzaprine (hydrochloride)] (compound 10 µM) | 0.8 | -0.8 | -0.18 |
| O=C(O)CCCN1CCC(O[C@@H](c2ccc(Cl)cc2)c2ccccn2)CC1 [Bepotastine (Beslilate)] (compound 10 µM) | -0.72 | -0.17 | 0.56 |
